Assay results as given in PubChem BioAssay (NCI).
The panel holds about 83,000 compounds, 20% with a hit somewhere; the sample as a whole holds those more often.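 Cell lines were cultured in 96-well plates, exposed to a single compound concentration, and assessed for percent growth 48 hours later.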 Unmarked numbers belong to inactive results. Activity calls are given as the source filed them. How the source made its calls: active means growth percent below 10; inactive means the rest.

What was measured:
Test in all cases: NCI-60 one-dose screen, 48 h (100 = growth as untreated, 0 = no growth, -100 = all killed)
Details in all cases: 10 µM
NCI-H23 lung = system: NCI-H23 lung
NCI-H226 lung = system: NCI-H226 lung
NCI-H322M lung = system: NCI-H322M lung
HOP-62 NSCLC = system: HOP-62 NSCLC
NCI-H460 lung = system: NCI-H460 lung
A549/ATCC NSCLC = system: A549/ATCC NSCLC
786-0 renal = system: 786-0 renal
COLO 205 colon = system: COLO 205 colon
DU-145 prostate = system: DU-145 prostate
K-562 leukemia = system: K-562 leukemia
MALME-3M melanoma = system: MALME-3M melanoma
MDA-MB-231 breast = system: MDA-MB-231 breast
RXF 393 renal = system: RXF 393 renal
SF-268 CNS = system: SF-268 CNS
SF-295 CNS = system: SF-295 CNS
SF-539 CNS = system: SF-539 CNS
UACC-257 melanoma = system: UACC-257 melanoma
M14 melanoma = system: M14 melanoma
HCT-15 colon = system: HCT-15 colon

SMILES	growth (NCI-H23 lung)	growth (NCI-H226 lung)	growth (NCI-H322M lung)	growth (HOP-62 NSCLC)	growth (NCI-H460 lung)	growth (A549/ATCC NSCLC)	growth (786-0 renal)	growth (COLO 205 colon)	growth (DU-145 prostate)	growth (K-562 leukemia)	growth (MALME-3M melanoma)	growth (MDA-MB-231 breast)	growth (RXF 393 renal)	growth (SF-268 CNS)	growth (SF-295 CNS)	growth (SF-539 CNS)	growth (UACC-257 melanoma)	growth (M14 melanoma)	growth (HCT-15 colon)
Cc1ccc(N=Nc2c(N)nc(N)[nH]c2=O)cc1C	101%	93.5%	83.1%	92.9%	107%	104%	91.2%	112%	117%	90.9%	89.9%	117%	110%	111%	112%	102%	107%	97.2%	103%
CSc1cc(SC)ncn1	120%	107%	105%	108%	119%	105%	103%	104%	115%	96.6%		95.7%	124%	112%	102%	98.1%	104%	112%	98.2%
COc1ccc(-c2nc(-c3nc4ccc(OC)cc4[nH]3)cc3c2[nH]c2ccccc23)cc1	55%	65.3%	48.2%	53.9%	2.46% (active)	12.9%	37.4%	31.3%	19.9%	16.2%	58.6%	59.5%	43%	48.8%	-13.1% (active)	51.6%	70.5%	34.7%	28.7%
Cn1c([N+](=O)[O-])cnc1/C=C1\Oc2cc(Cl)ccc2C1=O	-22.8% (active)	59.5%	60.4%	16.5%	-32.1% (active)	3.98% (active)	-6.4% (active)	-52.9% (active)	-18.3% (active)	35.8%	-56.7% (active)	-27.7% (active)	-66.8% (active)	-37.4% (active)	38.5%	28%	-42% (active)	-34.7% (active)	3.55% (active)
O=S(=O)(Nc1ccccn1)c1ccc(N=Nc2ccc(O)c3ncccc23)cc1	14.5%	21.3%	-11.8% (active)	7.27% (active)	5.48% (active)	-6.8% (active)	21.4%	108%	27.6%	6.51% (active)	-19.8% (active)	-2.1% (active)	27.1%	25%	6.2% (active)	10.8%	-23.5% (active)	11.8%	14.5%
CSc1nc(=O)n(Cc2ccc(F)cc2)c(=O)n1Cc1ccc(C)cc1	101%	101%	112%	101%	105%	88.5%	100%	94.6%	107%	91.1%	97.6%	103%	113%	96.6%	79.8%	108%	106%	99.7%	102%
CC(C)N(CCNc1nc(C(Cl)(Cl)Cl)nc2cc(Cl)ccc12)C(C)C	-0.581% (active)	0.531% (active)	33.5%	-41.4% (active)	-45.6% (active)	-41.6% (active)	-76.4% (active)	-89.8% (active)	-15% (active)	-53.9% (active)	-28% (active)	-66.4% (active)	-19% (active)	0.341% (active)	-64.9% (active)	-33.7% (active)	-64.7% (active)	-68.7% (active)	-38.4% (active)
COc1cc(CNc2ccccc2C(=O)N2CCN(C(=O)c3cc(-c4cc(OC)c(OC)c(OC)c4)n4nc(-c5ccccc5)cc4n3)CC2)cc(OC)c1OC	61.7%	76.5%	43.7%	53.9%	11.7%	37.8%	50.8%	46.8%	67.7%	22.8%		67.8%	35.5%	65%	0.214% (active)	49.4%	37.5%	33%	42.8%
O=C(/C=C/c1cc2ccccc2[nH]c1=O)c1ccc2c(c1)OCO2	98.5%	114%	92%	98%	94.4%	93.4%	102%	95.7%	102%	87.4%	78%	94%	112%	93.6%	100%	88.2%	94.2%	87.3%	97.6%
CC(=O)O[C@]1(C)CC[C@H]2[C@H](CNCCc3ccc(Cl)cc3)C(=O)O[C@@H]2C2=C(C)C(=O)C[C@H]21	102%	94.9%	91.9%	94%	106%	85.6%	96.6%	97%	89.4%	79.4%	84.2%	90.5%	115%	91%	105%	106%	76.4%	88.4%	88.4%
NC(=O)c1ccc(-c2cccc3c(=O)nc(N4CCOCC4)oc23)cc1	92.4%	82.6%	93%	95.1%	105%	100%	100%	104%	103%	110%	85.4%	91.9%	104%	93.8%	93.9%	102%	104%	97.8%	102%
O=C(O)CN1C(=O)c2cccc3cccc(c23)C1=O	101%	96.5%	102%	97.4%	110%	95.4%	91.7%	105%	117%		102%	85.1%		122%	99.7%	98.7%	98.2%	99.6%	108%
Cc1ccc(C(=O)Nc2cccc(F)c2)cc1NC(=O)C1(c2ncnc3[nH]ccc23)CC1	68.2%	67.4%	116%	67.4%	96.2%	82.4%	110%	59.1%	106%	6.39% (active)	35%	54.8%	91.5%	95.2%	89.3%	73%		60%	88.8%
COc1ccc2c(c1)nc(N)c1c3cccnc3cn21	33.9%	69.4%	72.5%	42%	1.19% (active)	11.8%	22.7%	-31.5% (active)	5.32% (active)	18.4%	66.3%	22.4%	34.8%	34.4%	-16.6% (active)	10.2%	67.1%	9.28% (active)	19.5%
O=S(=O)(NCCCNc1nccc(-c2c(-c3ccc(F)cc3)nc3sccn23)n1)c1ccc(F)cc1	56.2%	40%	43.2%	74%	26.9%	25.9%	59%	21%	44.6%	13.5%	48.5%	73.3%	57.9%	45.4%	25.4%	78.1%	57.2%	44.4%	38.4%
O=C1NC(=O)c2ncccc21	101%	96.3%	106%	109%	111%	98.8%	102%	114%	113%	107%	114%	116%		103%	89.7%	101%	102%	99.9%	101%
O=C(NN1C(=O)CSC1c1ccc(Cl)cc1)c1cccnc1 (centres undefined)	86.8%	249%	98.9%	93.7%	103%	113%	92%	110%	52.2%		88.8%	156%		97%	78.3%	105%	112%	84.1%	119%
COc1cc(-c2cc(C(=O)N3CCN(C(=O)c4ccccc4NCc4cccs4)CC3)nc3cc(-c4ccccc4)nn23)cc(OC)c1OC	85.6%	78.7%	72.1%	87.5%	38.4%	50.7%	85.2%	56.1%	81.7%	31.4%		90.1%	62.3%	90.8%	105%	98.5%	76.4%	70.9%	55.4%
Clc1ccc(Sc2nc(NC3CC3)nc(Sc3ccc(Cl)cc3)n2)cc1	81%	83.4%	86.7%	102%	89.3%	80.9%	87.5%	74%	92.8%	75.2%	80.7%	81.1%	79.1%	79.3%	67.4%	95%	89.6%	86.2%	71.3%
COc1ccc(-c2csc(NC(=O)CSc3nc(C)c(-c4ccccc4)n3Nc3ccccc3)n2)cc1	21.8%	63.8%	69.8%	71.1%	43.2%	36.6%	53.3%	66.6%	65.3%	24.8%	60.4%	65.8%	63.9%	44.7%	-9.42% (active)	72.7%	89.3%	50.4%	44.2%
CCN(CC)CCSCCCNc1c2ccc(Cl)cc2nc2ccc(OC)cc12	-30.8% (active)	48.7%	-35.6% (active)	-31.6% (active)	-39.7% (active)	-29.5% (active)	-37.3% (active)	-82.9% (active)	1.82% (active)	-13.3% (active)	-69.1% (active)	-59.9% (active)		-39.2% (active)	-79% (active)	-75.2% (active)	-77.1% (active)	-73.7% (active)	-30.8% (active)
COc1ccccc1CNCCN1C(=O)c2ccc3c4c(ccc(c24)C1=O)C(=O)N(CCNCc1ccccc1OC)C3=O	-70.5% (active)	-74.7% (active)	-65.4% (active)	-79.8% (active)	-91.3% (active)	-93% (active)	-82.4% (active)	-97.5% (active)	-100% (active)	-43.8% (active)	-92% (active)	-18.4% (active)		-79.5% (active)	-56.7% (active)	-97.3% (active)	-96.4% (active)	-94% (active)	-77.1% (active)
O=C(Nc1nc2ccc(F)cc2s1)c1cc(-c2ccc(F)cc2)n2nc(-c3ccccc3)cc2n1	79.7%	105%	111%	64.1%	59.5%	92.1%	101%	96.4%	87%	99.9%	-1.39% (active)	83.5%	104%		94.8%	93.6%	59.2%	81%	90.8%
COc1ccc(Nc2ncnc3c2c(SC)nn3-c2ccccc2)cc1	89.8%	85.5%	82.4%	96.7%	99.4%	86%	93.9%	111%	101%	94%	93%	93.4%	81.3%	95.1%	88.7%	99.3%	106%	94.4%	89.2%
COc1ccc(/C=C/C(=O)Nc2ccc(-c3nc4ccc(OC)cc4s3)cc2)cc1	94.7%	99.9%	112%	101%	106%	103%	103%	121%	117%	95.7%		111%	112%	116%	106%	102%	111%	106%	111%
Cc1nc2c(c(=O)[nH]1)OCN(Cc1ccccc1)C2	100%	103%	105%	107%	110%	112%	101%	112%	108%	88%	87%	107%	118%	103%	107%	109%	97.8%	101%	99.4%
N#Cc1cccc(OCc2nc(N)nc(N)c2-c2ccc(Cl)c(Cl)c2)c1	32.9%	46.7%	24.7%	35.9%	11.5%	7.65% (active)	19.4%	34.1%	25.3%	14.6%	33.6%	51.4%	43.7%	28.4%	-7% (active)	22.6%	11.1%	23.2%	17.7%
COc1ccc(-c2cc(/C=C3\C(=O)Nc4ccc(OC)cc43)[nH]n2)cc1	67.1%	69.8%	53.9%	50.7%	16.4%	40.6%	65.3%	13%	40.4%	15.6%	35.1%	59.2%	48%	42%	1.93% (active)	24.8%	68.8%	35.7%	22.8%
